{"source": "PubChem BioAssay (NCATS)", "key": {"[1]": {"target": "Ubiquitin carboxyl-terminal hydrolase 1 (Homo sapiens) (UniProt O94782)", "sequence (O94782 whole entry, looked up)": "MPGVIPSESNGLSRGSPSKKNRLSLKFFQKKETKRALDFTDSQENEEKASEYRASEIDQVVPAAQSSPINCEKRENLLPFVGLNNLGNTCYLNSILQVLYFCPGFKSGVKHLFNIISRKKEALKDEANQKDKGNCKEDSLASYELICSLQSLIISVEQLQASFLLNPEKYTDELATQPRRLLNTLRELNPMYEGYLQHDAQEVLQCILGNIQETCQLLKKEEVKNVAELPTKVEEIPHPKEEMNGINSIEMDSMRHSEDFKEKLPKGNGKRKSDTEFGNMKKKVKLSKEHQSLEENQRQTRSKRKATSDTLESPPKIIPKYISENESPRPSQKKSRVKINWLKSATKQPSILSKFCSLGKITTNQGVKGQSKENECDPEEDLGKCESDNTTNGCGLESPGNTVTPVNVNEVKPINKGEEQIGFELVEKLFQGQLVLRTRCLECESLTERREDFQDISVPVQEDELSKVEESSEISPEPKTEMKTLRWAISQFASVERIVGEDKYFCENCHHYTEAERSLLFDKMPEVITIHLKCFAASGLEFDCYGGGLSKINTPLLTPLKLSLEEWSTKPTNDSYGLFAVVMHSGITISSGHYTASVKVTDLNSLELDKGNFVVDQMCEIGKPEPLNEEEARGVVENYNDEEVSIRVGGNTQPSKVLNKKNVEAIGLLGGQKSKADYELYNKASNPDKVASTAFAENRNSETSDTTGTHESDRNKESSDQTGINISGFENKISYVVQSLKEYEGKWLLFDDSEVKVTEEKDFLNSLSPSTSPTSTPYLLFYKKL", "assay": "Inhibitors of USP1/UAF1: Pilot qHTS (AID 504865);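 note: rhodamine fluorescence freed from ubiquitin-rhodamine substrate followed over time; top concentration of the series differs between compounds; nearly all actives have a fitted effect of over 35% in size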", "procedure,_shortened": "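In 50mM HEPES pH 7.8 containing 0.5mM EDTA, 1mM TCEP, 0.1 mg/ml BSA and 0.01% Tween-20, 1nM USP1/UAF1 is exposed to compound for 15 min, then Ub-Rho (150nM final) is added and fluorescence is read over time.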"}, "[2]": {"target": "Luciferin 4-monooxygenase (Photinus pyralis) (UniProt P08659)", "sequence (P08659 whole entry, looked up)": "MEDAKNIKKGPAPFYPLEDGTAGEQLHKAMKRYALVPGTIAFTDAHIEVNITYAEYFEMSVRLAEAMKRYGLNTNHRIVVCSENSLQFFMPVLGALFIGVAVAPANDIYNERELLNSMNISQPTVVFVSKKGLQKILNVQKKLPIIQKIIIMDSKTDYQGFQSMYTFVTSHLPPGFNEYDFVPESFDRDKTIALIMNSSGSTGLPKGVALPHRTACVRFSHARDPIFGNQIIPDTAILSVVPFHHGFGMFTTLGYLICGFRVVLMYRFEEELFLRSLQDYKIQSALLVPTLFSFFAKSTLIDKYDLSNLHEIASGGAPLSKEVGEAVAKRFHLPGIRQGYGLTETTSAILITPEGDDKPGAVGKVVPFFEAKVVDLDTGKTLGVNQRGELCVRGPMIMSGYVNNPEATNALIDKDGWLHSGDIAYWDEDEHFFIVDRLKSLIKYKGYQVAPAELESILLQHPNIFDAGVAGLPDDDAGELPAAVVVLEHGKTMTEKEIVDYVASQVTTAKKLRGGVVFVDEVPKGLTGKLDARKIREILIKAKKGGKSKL", "assay": "Biochemical firefly luciferase enzyme assay for NPC (AID 624030);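 note: purified P. pyralis luciferase at 10 nM with luciferin and ATP substrate; nearly all actives have a fitted effect of over 70% in size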", "procedure,_shortened": "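Direct inhibition of firefly luciferase enzyme (10 nM final, 50 mM Tris Acetate) assessed by luminescence within 5 minutes. Percent activity scaled between DMSO and PTC124 positive control, with concentration-effect curves classified by fit quality and response.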"}, "[3]": {"assay": "S16 Schwann cell PMP22 intronic element firefly luciferase assay (AID 624032); note: nearly all actives have a fitted effect of over 30% in size", "procedure,_shortened": "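Luciferase reporter of PMP22 intronic-element expression in stably transfected S16 rat Schwann cells, read by ONE-Glo luminescence after 24 h compound exposure at 37 C. Activity scaled between DMSO (0%) and positive-control PTC124; concentration-effect curves quality-classified.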"}, "[4]": {"assay": "S16 Schwann cell PMP22 intronic element beta-lactamase assay (AID 624044; calls by dose curve; note: nearly all actives have a fitted effect of over 15% in size)", "procedure,_shortened": "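Rat S16 Schwann cells with beta-Lac driven by a PMP22 intronic element, compound-treated 24 h at 37 °C. LiveBLAzer FRET B/G read: 460 nm normalized to potassium clavulanate vs DMSO; 535 nm FRET as viability; concentration-effect curves classified.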"}, "AA1029": {"tested_on": "AA1029", "assay": "qHTS profiling for inhibitors of Plasmodium falciparum proliferation (AID 504749); note: nearly all actives have a fitted effect of over 60% in size; note: potency is the fitted concentration of half-maximal effect", "conditions": "P. falciparum in erythrocytes, SYBR Green DNA, 72 h; series mostly up to 28.7 µM", "procedure,_shortened": "(§1)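 Three-day growth assay of blood-stage parasites in erythrocytes (0.3% parasitemia, 2.5% hematocrit) at 37 C, 5% CO2, quantified by SYBR Green DNA staining after overnight detergent lysis.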"}, "AS120": {"tested_on": "AS120", "assay": "qHTS profiling for inhibitors of Plasmodium falciparum proliferation (AID 504749)", "conditions": "P. falciparum in erythrocytes, SYBR Green DNA, 72 h; series mostly up to 28.7 µM", "procedure,_shortened": "as §1"}, "ATS189": {"tested_on": "ATS189", "assay": "qHTS profiling for inhibitors of Plasmodium falciparum proliferation (AID 504749)", "conditions": "P. falciparum in erythrocytes, SYBR Green DNA, 72 h; series mostly up to 28.7 µM", "procedure,_shortened": "as §1"}, "C2A": {"tested_on": "C2A", "assay": "qHTS profiling for inhibitors of Plasmodium falciparum proliferation (AID 504749)", "conditions": "P. falciparum in erythrocytes, SYBR Green DNA, 72 h; series mostly up to 28.7 µM", "procedure,_shortened": "as §1"}, "CP185": {"tested_on": "CP185", "assay": "qHTS profiling for inhibitors of Plasmodium falciparum proliferation (AID 504749)", "conditions": "P. falciparum in erythrocytes, SYBR Green DNA, 72 h; series mostly up to 28.7 µM", "procedure,_shortened": "as §1"}, "CP194": {"tested_on": "CP194", "assay": "qHTS profiling for inhibitors of Plasmodium falciparum proliferation (AID 504749)", "conditions": "P. falciparum in erythrocytes, SYBR Green DNA, 72 h; series mostly up to 28.7 µM", "procedure,_shortened": "as §1"}, "CP201": {"tested_on": "CP201", "assay": "qHTS profiling for inhibitors of Plasmodium falciparum proliferation (AID 504749)", "conditions": "P. falciparum in erythrocytes, SYBR Green DNA, 72 h; series mostly up to 28.7 µM", "procedure,_shortened": "as §1"}, "CP211": {"tested_on": "CP211", "assay": "qHTS profiling for inhibitors of Plasmodium falciparum proliferation (AID 504749)", "conditions": "P. falciparum in erythrocytes, SYBR Green DNA, 72 h; series mostly up to 28.7 µM", "procedure,_shortened": "as §1"}, "CP238": {"tested_on": "CP238", "assay": "qHTS profiling for inhibitors of Plasmodium falciparum proliferation (AID 504749)", "conditions": "P. falciparum in erythrocytes, SYBR Green DNA, 72 h; series mostly up to 28.7 µM", "procedure,_shortened": "as §1"}, "CP252": {"tested_on": "CP252", "assay": "qHTS profiling for inhibitors of Plasmodium falciparum proliferation (AID 504749)", "conditions": "P. falciparum in erythrocytes, SYBR Green DNA, 72 h; series mostly up to 28.7 µM", "procedure,_shortened": "as §1"}, "CP262": {"tested_on": "CP262", "assay": "qHTS profiling for inhibitors of Plasmodium falciparum proliferation (AID 504749)", "conditions": "P. falciparum in erythrocytes, SYBR Green DNA, 72 h; series mostly up to 28.7 µM", "procedure,_shortened": "as §1"}, "CP297": {"tested_on": "CP297", "assay": "qHTS profiling for inhibitors of Plasmodium falciparum proliferation (AID 504749)", "conditions": "P. falciparum in erythrocytes, SYBR Green DNA, 72 h; series mostly up to 28.7 µM", "procedure,_shortened": "as §1"}, "CP329": {"tested_on": "CP329", "assay": "qHTS profiling for inhibitors of Plasmodium falciparum proliferation (AID 504749)", "conditions": "P. falciparum in erythrocytes, SYBR Green DNA, 72 h; series mostly up to 28.7 µM", "procedure,_shortened": "as §1"}, "DFO2036": {"tested_on": "DFO2036", "assay": "qHTS profiling for inhibitors of Plasmodium falciparum proliferation (AID 504749)", "conditions": "P. falciparum in erythrocytes, SYBR Green DNA, 72 h; series mostly up to 28.7 µM", "procedure,_shortened": "as §1"}, "P93_24": {"tested_on": "P93_24", "assay": "qHTS profiling for inhibitors of Plasmodium falciparum proliferation (AID 504749)", "conditions": "P. falciparum in erythrocytes, SYBR Green DNA, 72 h; series mostly up to 28.7 µM", "procedure,_shortened": "as §1"}, "TAB109": {"tested_on": "TAB109", "assay": "qHTS profiling for inhibitors of Plasmodium falciparum proliferation (AID 504749)", "conditions": "P. falciparum in erythrocytes, SYBR Green DNA, 72 h; series mostly up to 28.7 µM", "procedure,_shortened": "as §1"}}, "note": "Results filed as inconclusive are left out. Where a call stands in place of a potency, no number is given. Active and inactive are the calls of the source. Unless noted, calls come from the whole dose curve; as a rule, active = well fitted curve in the direction sought with a large enough effect; inconclusive = small, poorly fitted or top-dose-only effect, or another doubt; inactive = no such curve, though single readings can be large; an effect the other way counts as inactive or inconclusive.", "data": [{"smiles": "CC1(C)[C@@H]2CC[C@]1(C)[C@@H](OC(=O)CSC#N)C2", "values": [{"measurement": "Potency", "setting": "[1]", "value": "inactive"}, {"measurement": "outcome", "setting": "[2]", "value": "inactive"}, {"measurement": "Potency", "setting": "[3]", "value": "inactive"}, {"measurement": "outcome", "setting": "[4]", "value": "inactive"}, {"measurement": "Potency", "setting": "AA1029", "value": "inactive"}, {"measurement": "Potency", "setting": "AS120", "value": "inactive"}, {"measurement": "Potency", "setting": "ATS189", "value": "inactive"}, {"measurement": "Potency", "setting": "C2A", "value": "inactive"}, {"measurement": "Potency", "setting": "CP185", "value": "inactive"}, {"measurement": "Potency", "setting": "CP194", "value": "inactive"}, {"measurement": "Potency", "setting": "CP201", "value": "inactive"}, {"measurement": "Potency", "setting": "CP211", "value": "inactive"}, {"measurement": "Potency", "setting": "CP238", "value": "inactive"}, {"measurement": "Potency", "setting": "CP252", "value": "inactive"}, {"measurement": "Potency", "setting": "CP262", "value": "inactive"}, {"measurement": "Potency", "setting": "CP297", "value": "inactive"}, {"measurement": "Potency", "setting": "CP329", "value": "inactive"}, {"measurement": "Potency", "setting": "DFO2036", "value": "inactive"}, {"measurement": "Potency", "setting": "P93_24", "value": "inactive"}, {"measurement": "Potency", "setting": "TAB109", "value": "inactive"}]}, {"smiles": "COc1cccc2c1C(=O)c1c(O)c3c(c(O)c1C2=O)C[C@](O)(C(=O)CO)C[C@@H]3O[C@H]1C[C@H](N)[C@@H](O)[C@H](C)O1", "values": [{"measurement": "Potency", "setting": "[1]", "value": "inactive"}, {"measurement": "outcome", "setting": "[2]", "value": "inactive"}, {"measurement": "Potency", "setting": "[3]", "value": "inactive"}, {"measurement": "outcome", "setting": "[4]", "value": "inactive"}, {"measurement": "Potency", "setting": "AA1029", "value": "inactive"}, {"measurement": "Potency", "setting": "AS120", "value": "inactive"}, {"measurement": "Potency", "setting": "ATS189", "value": "inactive"}, {"measurement": "Potency", "setting": "C2A", "value": "inactive"}, {"measurement": "Potency", "setting": "CP185", "value": "inactive"}, {"measurement": "Potency", "setting": "CP194", "value": "inactive"}, {"measurement": "Potency", "setting": "CP201", "value": "inactive"}, {"measurement": "Potency", "setting": "CP211", "value": "inactive"}, {"measurement": "Potency", "setting": "CP238", "value": "inactive"}, {"measurement": "Potency", "setting": "CP252", "value": "inactive"}, {"measurement": "Potency", "setting": "CP262", "value": "inactive"}, {"measurement": "Potency", "setting": "CP297", "value": "inactive"}, {"measurement": "Potency", "setting": "CP329", "value": "inactive"}, {"measurement": "Potency", "setting": "DFO2036", "value": "inactive"}, {"measurement": "Potency", "setting": "P93_24", "value": "inactive"}, {"measurement": "Potency", "setting": "TAB109", "value": "inactive"}]}, {"smiles": "O=C(O)[C@@H](O)[C@@H](O)[C@H](O)[C@H](O)CO", "values": [{"measurement": "Potency", "setting": "[1]", "value": "inactive"}, {"measurement": "outcome", "setting": "[2]", "value": "inactive"}, {"measurement": "Potency", "setting": "[3]", "value": "inactive"}, {"measurement": "outcome", "setting": "[4]", "value": "inactive"}, {"measurement": "Potency", "setting": "AA1029", "value": "inactive"}, {"measurement": "Potency", "setting": "C2A", "value": "inactive"}, {"measurement": "Potency", "setting": "CP185", "value": "inactive"}, {"measurement": "Potency", "setting": "CP194", "value": "inactive"}, {"measurement": "Potency", "setting": "CP201", "value": "inactive"}, {"measurement": "Potency", "setting": "CP211", "value": "inactive"}, {"measurement": "Potency", "setting": "CP238", "value": "inactive"}, {"measurement": "Potency", "setting": "CP252", "value": "inactive"}, {"measurement": "Potency", "setting": "CP262", "value": "inactive"}, {"measurement": "Potency", "setting": "CP297", "value": "inactive"}, {"measurement": "Potency", "setting": "CP329", "value": "inactive"}, {"measurement": "Potency", "setting": "P93_24", "value": "10 µM (active)"}, {"measurement": "Potency", "setting": "TAB109", "value": "10 µM (active)"}]}, {"smiles": "NS(=O)(=O)c1cc2c(cc1Cl)N[C@H](Cc1ccccc1)NS2(=O)=O", "values": [{"measurement": "Potency", "setting": "[1]", "value": "inactive"}, {"measurement": "outcome", "setting": "[2]", "value": "inactive"}, {"measurement": "Potency", "setting": "[3]", "value": "inactive"}, {"measurement": "outcome", "setting": "[4]", "value": "inactive"}, {"measurement": "Potency", "setting": "AA1029", "value": "inactive"}, {"measurement": "Potency", "setting": "AS120", "value": "inactive"}, {"measurement": "Potency", "setting": "ATS189", "value": "inactive"}, {"measurement": "Potency", "setting": "C2A", "value": "inactive"}, {"measurement": "Potency", "setting": "CP185", "value": "inactive"}, {"measurement": "Potency", "setting": "CP194", "value": "inactive"}, {"measurement": "Potency", "setting": "CP201", "value": "inactive"}, {"measurement": "Potency", "setting": "CP211", "value": "inactive"}, {"measurement": "Potency", "setting": "CP238", "value": "inactive"}, {"measurement": "Potency", "setting": "CP252", "value": "inactive"}, {"measurement": "Potency", "setting": "CP262", "value": "inactive"}, {"measurement": "Potency", "setting": "CP297", "value": "inactive"}, {"measurement": "Potency", "setting": "CP329", "value": "inactive"}, {"measurement": "Potency", "setting": "DFO2036", "value": "inactive"}, {"measurement": "Potency", "setting": "P93_24", "value": "inactive"}, {"measurement": "Potency", "setting": "TAB109", "value": "inactive"}]}]}
